Source: PubChem (several laboratories)
An excerpt weighted towards active compounds, which were near 4% of everything screened.
Mtb UGM inh = blocks M. tuberculosis UGM enzyme | P9WIQ1 | purified UGM, fluorescence polarization probe displacement | inhibition, % at 10 µM | actives 0.06% (n = 320,000); in the data active means inhibition above about 10%, passing the limit was not always enough; inconclusive means no clear call, values can overlap the other calls
Target sequence (P9WIQ1 whole entry, looked up): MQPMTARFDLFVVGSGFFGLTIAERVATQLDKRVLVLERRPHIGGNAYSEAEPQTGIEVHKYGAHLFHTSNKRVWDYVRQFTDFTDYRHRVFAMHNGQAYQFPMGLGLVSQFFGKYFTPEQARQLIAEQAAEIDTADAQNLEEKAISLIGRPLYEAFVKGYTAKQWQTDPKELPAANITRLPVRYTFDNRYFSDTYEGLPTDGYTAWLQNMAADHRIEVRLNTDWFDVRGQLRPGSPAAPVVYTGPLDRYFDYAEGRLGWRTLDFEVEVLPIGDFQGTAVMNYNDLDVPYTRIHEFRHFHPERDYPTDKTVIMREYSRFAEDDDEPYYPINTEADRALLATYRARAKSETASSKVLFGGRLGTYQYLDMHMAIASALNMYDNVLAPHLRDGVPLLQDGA
GDH-TPI inh = GDH-TPI coupled enzyme inhibition counter-screen | inhibition, % at 4.8 µM | actives 1.2% (n = 360,000) | GDH-TPI coupled enzyme counterscreen, NADH absorbance; in the data active means inhibition above about 30%
RecA splice inh = Mtb RecA intein splicing inhibition | inhibition, % (no concentration beside the values) | cell-free RecA intein splicing, fluorescence | AID 2221 | actives 0.75% (n = 290,000); in the data active means inhibition above about 30%; inconclusive means no clear call, values can overlap the other calls
Rv3671c inh = inhibitors of M. tuberculosis serine protease Rv3671c; inhibition, % at 5.96 µM; AID 2606; P9WHR9; actives 0.048% (n = 320,000); in the data active means inhibition above about 38%;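 further: extracellular domain of Rv3671c used as enzyme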
Mtb bLac sens = beta-lactam sensitization of Mtb H37Rv; M. tuberculosis H37Rv growth with meropenem, percent inhibition; inhibition, % at 25 µM; actives 0.27% (n = 330,000);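 further: growth measured after seven days incubation then overnight dye step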
Mtb FBA inh = Mtb fructose-bisphosphate aldolase inhibition; AID 588726; purified M. tuberculosis FBA, fluorescence read-out; actives 2.3% (n = 360,000); inhibition, % at 1 µM; P9WQA3; in the data active means inhibition above about 27%
GFP chromo cs = counter-screen: blocks GFP chromophore formation; shares compounds with RecA splice inh; cell-free GFP chromophore formation, fluorescence; EC50, µM; actives 83% (n = 2,100)
A number is an active result; 0 = inactive; ? = inconclusive; - = not tested or not shown. Unless noted, how the calls were made is not given here.

SMILES | Mtb UGM inh | GDH-TPI inh | RecA splice inh | Rv3671c inh | Mtb bLac sens | Mtb FBA inh | GFP chromo cs
Cc1c(C)n(O)c2ccc3nonc3c12 | 0 | 0 | 56 | 0 | 0 | 0 | 24
Cc1[nH]c2ccccc2c1C(C#N)(C#N)C1C(=O)c2ccccc2C1=O | 0 | 0 | 42 | 0 | 0 | 0 | 34
Fc1ccc(Nc2nc(Oc3ccccc3F)nc(N3CCCC3)n2)cc1 | 0 | 0 | 0 | 0 | 0 | 0 | 12
O=C(NC1=C(Nc2ccc(Cl)cc2)C(=O)c2ccccc2C1=O)c1ccccc1 | 0 | 0 | 49 | 0 | 0 | 0 | 25
N#CC1(NC(=O)COC(=O)/C=C/c2ccc3ccccc3n2)CCCCC1 | 0 | 0 | 0 | 0 | 0 | 0 | -
CCOc1ccc(-n2c(C)nc3cc(C(=O)NCCCN4CCOCC4)ccc32)cc1 | 0 | 0 | 0 | 0 | 0 | 0 | -
Cc1ccc(S(=O)(=O)Nc2ccc(Cl)cn2)cc1 | 0 | 0 | 0 | 0 | 0 | 0 | -
NC(=O)C1CCN(C2=C(Cl)C(=O)c3ccccc3C2=O)CC1 | 0 | 0 | 43 | 0 | 0 | 0 | 0.54
CC(=O)Nc1ccc2c(CSc3nncs3)cc(=O)oc2c1 | 0 | 0 | 0 | 0 | 0 | 0 | -
CCOC(=O)C1=C(C)NC2(O)c3ccccc3C(=O)C12O (stereo not drawn) | 0 | 0 | 33 | 0 | 0 | 0 | 28
CCCN1C(=O)C2(SC(NC(C)=O)=NN2C(C)=O)c2cc(C)cc(C)c21 (stereo not drawn) | 0 | 0 | 0 | 0 | 0 | 0 | -
Cc1c(CCC(=O)O)c(=O)oc2c(C)c(OCc3cc4c(cc3Cl)OCO4)ccc12 | 0 | 0 | 0 | 0 | 0 | 0 | -
CN(CCCNC(=O)c1cc2c(Cl)nc3ccccc3c2s1)Cc1ccccc1 | 0 | 0 | 0 | 0 | 0 | 0 | -
O=C(c1ccncc1)N(c1ccc2oc3c(c2c1)CCCC3)S(=O)(=O)c1ccc(F)cc1 | 0 | 0 | 51 | 0 | 0 | 0 | 4.1
CC(C)(O)C#Cc1ccc(C(=O)N2CCCC(CNS(=O)(=O)c3cccs3)C2)o1 (stereo not drawn) | 0 | 0 | 0 | 0 | 0 | 0 | -
CN(CCO)c1cc(Sc2nc3ccccc3s2)c2nonc2c1[N+](=O)[O-] | 0 | 0 | 94 | 0 | ? | 0 | 1.4
O=c1[nH]c(Nc2ccc(F)cc2)cc2ccccc12 | 0 | 0 | 65 | 0 | 0 | 0 | 1.6
CCOC(=O)c1c(C)c2c(=O)[nH]cnc2n1-c1ccccc1 | 0 | 0 | 0 | 0 | 0 | 0 | -
CC(=O)OCCN(C)c1cc(SC(C)C)c2nonc2c1[N+](=O)[O-] | 0 | 0 | 34 | 0 | 0 | 0 | 0
Oc1ccc(/C=N/Nc2ccc(C(F)(F)F)cn2)c(O)c1 | 0 | 0 | 42 | 0 | 0 | 0 | 0
Cc1nc(C(=O)NCCCO)cc2c1[nH]c1ccccc12 | 0 | 0 | 0 | 0 | 0 | 0 | -
OC(COC(c1ccccc1)c1ccccc1)CN1CCc2ccccc2C1 (stereo not drawn) | 0 | 0 | 0 | 0 | 0 | 0 | -
CCCN(Cc1ccc(C)cc1)C(=O)c1ccc(CNS(=O)(=O)c2ccc(C(C)=O)cc2)cc1 | 0 | 0 | - | 0 | 0 | 0 | -
O=C(C1=C(O)C(=O)N(Cc2ccco2)C1c1ccccc1)c1cccs1 (stereo not drawn) | 0 | 0 | 0 | 0 | 0 | 0 | -
O=C(CCN1C(=O)/C(=C/c2ccccc2Cl)SC1=S)NC1C=CS(=O)(=O)C1 (stereo not drawn) | 0 | 0 | 0 | 0 | 0 | 0 | -
SMILES | Mtb UGM inh | GDH-TPI inh | RecA splice inh | Rv3671c inh | Mtb bLac sens | Mtb FBA inh | GFP chromo cs
COc1ccc(/C=C/C(=O)c2ccc(O)cc2)cc1COc1ccc(F)cc1 | 0 | 0 | 36 | 0 | 0 | 0 | 0
Cc1cc(NC(=O)COC(=O)c2cc(S(=O)(=O)N3CCOCC3)ccc2N2CCCCC2)no1 | 0 | 0 | 0 | 0 | 0 | 0 | -
O=[N+]([O-])c1cc(C(F)(F)F)cc([N+](=O)[O-])c1NCCNC(=S)Nc1ccc(Cl)c(Cl)c1 | 0 | 0 | 30 | 0 | 0 | 0 | 0
O=C(CCl)N(C/C=C/c1ccccc1)c1ccc2c(c1)OCCO2 | 0 | 0 | 85 | 0 | 0 | 0 | 3
CCCCn1c(NS(=O)(=O)c2ccc(C)cc2)c(S(=O)(=O)c2ccccc2)c2nc3ccccc3nc21 | 0 | 0 | 83 | 0 | 0 | 0 | 0
O=C(CSc1nc(-c2ccco2)cc(C(F)(F)F)n1)Nc1ccc2c(c1)OCO2 | 0 | 0 | 0 | 0 | 0 | 0 | -
CC1(C(=O)NCc2cccnc2)Cc2c(-c3cccc(C(F)(F)F)c3)ccnc2O1 (stereo not drawn) | - | 0 | - | - | - | 0 | -
C=CCn1c(O)c(N=NC(=S)Nc2ccc(OC)cc2)c2ccccc21 | 0 | 0 | 0 | 0 | 0 | 0 | -
O=C(NC1=C(NC2CCS(=O)(=O)C2)C(=O)c2ccccc2C1=O)c1ccccc1 (stereo not drawn) | 0 | 0 | 84 | 0 | 0 | 0 | 1
CCOC(=O)c1c(NC(=O)Cn2c(=O)oc3ccccc32)oc(C)c1C(C)=O | 0 | 0 | 0 | 0 | 0 | 0 | -
COc1ccc(C(=O)n2nnc3ccccc32)cc1Br | 0 | 0 | 35 | 0 | 0 | 0 | 0
O=C(N/N=C/c1ccc(OC(=O)c2ccco2)cc1)c1ccc[n+]([O-])c1 | 0 | 36 | 32 | 0 | 0 | 0 | 0
O=C(COc1ccc(F)cc1)Nc1cc(S(=O)(=O)N2CCCCC2)ccc1N1CCCCC1 | 0 | 0 | 0 | 0 | 0 | 0 | -
Cc1[nH]n(-c2ccccc2)c(=O)c1C(C[N+](=O)[O-])c1ccccc1Cl (stereo not drawn) | 0 | 0 | 75 | 0 | 0 | 0 | 15
O=C(CN1CCN(S(=O)(=O)c2ccc(Cl)cc2)CC1)Nc1ccc2c(c1)OCO2 | 0 | 0 | 47 | 0 | 0 | 0 | 0
CCOC(=O)CSc1nnc(NCC(=O)OC)c(=O)[nH]1 | 0 | 0 | 37 | 0 | 0 | 0 | 0
Cc1cccc(-c2cccc(NC(=O)C3CCCN(Cc4cccnc4)C3)c2)c1 (stereo not drawn) | 0 | 0 | 0 | - | 0 | 0 | -
Cn1c(SCc2c(Cl)cccc2Cl)nnc1-c1cccs1 | 0 | 0 | 0 | 0 | 0 | 0 | -
Cc1ccc(CS(=O)(=O)c2ncc(Cl)c(C(=O)Nc3nnc(C(C)C)s3)n2)cc1 | 0 | 0 | 86 | 0 | 0 | 0 | 3.7
CC1CCCC(C)N1CCNC(=O)Nc1ccc(Cl)cc1 (stereo not drawn) | 0 | 0 | 0 | 0 | 0 | 0 | -
CCN(CC)c1ccc(/C=C2\C(=O)N(c3nnc(C)c(=O)[nH]3)N=C2C)cc1 | 0 | 0 | 81 | 0 | 0 | 0 | 9.5
Cc1cccc(NC2=C(NC(=O)c3ccccc3)C(=O)c3ccccc3C2=O)c1 | 0 | 0 | 72 | 0 | 0 | 0 | 6.5
OC(COC(c1ccc(Cl)cc1)c1ccc(Cl)cc1)CN1CCc2ccccc2C1 (stereo not drawn) | 0 | 0 | 30 | 0 | 0 | 0 | 0
Nc1ccc(Nc2ccccc2N)cc1 | 0 | 0 | 58 | 0 | 0 | 0 | 20
Cc1ccccc1-c1cnc(C(O)c2c(C)cccc2C)[nH]1 (stereo not drawn) | - | 0 | - | - | - | 0 | -
COc1ccccc1NC(=O)CON=C(N)CC(=O)NC1CCCCC1 | 0 | 0 | - | 0 | 0 | 0 | -
Oc1cc(O)c2c(c1)O[C@H](c1ccc(O)c(O)c1)[C@H](O)C2 | 0 | 0 | 36 | 0 | 0 | 0 | 0
COc1cc(/C=N/NC(=O)c2ccc(F)cc2)ccc1OC(=O)c1ccco1 | 0 | 0 | 30 | 0 | 0 | 0 | 0
